According to PubChem BioAssay (NCI):
Compounds without any hit were thinned out: in the full panel of roughly 83,000, 20% have a hit.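 Note: values are percent growth. 100 is the growth of untreated cells, values between 100 and 0 indicate rising inhibition; between -100 and 0 indicates cell death.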 Calls of active or inactive are those of the source. How the source made its calls: active means growth percent below 10; inactive means the rest.

Legend:
Test in all cases: NCI-60 one-dose screen, 48 h (100 = growth as untreated, 0 = no growth, -100 = all killed)
Conditions in all cases: 10 µM unless noted
SK-MEL-2 melanoma = test system: SK-MEL-2 melanoma
EKVX NSCLC = test system: EKVX NSCLC
SN12C renal = test system: SN12C renal
UO-31 renal = test system: UO-31 renal
TK-10 renal = test system: TK-10 renal
ACHN renal = test system: ACHN renal
A498 renal = test system: A498 renal
CCRF-CEM leukemia = test system: CCRF-CEM leukemia
MOLT-4 leukemia = test system: MOLT-4 leukemia
SR leukemia = test system: SR leukemia

Measured: growth

CCCCCCCc1n(Cc2ccc3ccccc3c2)c2ccccc2[n+]1Cc1ccc2ccccc2c1
active: SK-MEL-2 melanoma -74.9% | EKVX NSCLC -73.5% | SN12C renal -79.8% | UO-31 renal -88.1% | TK-10 renal -87.3% | ACHN renal -87.4% | A498 renal -93.3% | CCRF-CEM leukemia -59.1% | MOLT-4 leukemia -68% | SR leukemia -60.4%

Cc1cccc(C)c1Nc1nnc(-c2ccc(F)cc2)o1
inactive: SK-MEL-2 melanoma 105% | EKVX NSCLC 104% | SN12C renal 105% | UO-31 renal 88.8% | TK-10 renal 105% | ACHN renal 100% | A498 renal 103% | CCRF-CEM leukemia 100% | MOLT-4 leukemia 110% | SR leukemia 119%

O=C1CC23OC(C(O)c4ccccc4N12)C1C(c2ccccc2)=NOC13 (stereo not given)
inactive: SK-MEL-2 melanoma 40.8% | EKVX NSCLC 57.7% | SN12C renal 42.9% | UO-31 renal 45.1% | TK-10 renal 102% | ACHN renal 52.7% | A498 renal 71% | CCRF-CEM leukemia 68.3% | MOLT-4 leukemia 37.2% | SR leukemia 22.2%

Cc1ccc2nc3nc4ccc[nH]c4cc3c2c1
inactive: SK-MEL-2 melanoma 113% | EKVX NSCLC 56.8% | SN12C renal 105% | UO-31 renal 65.8% | TK-10 renal 46.9% | ACHN renal 81.8% | A498 renal 124% | CCRF-CEM leukemia 98.9% | MOLT-4 leukemia 119% | SR leukemia 18.1%

O=C(Nc1cc(=O)[nH]c(=O)[nH]1)C(Cl)Cl
inactive: SK-MEL-2 melanoma 105% | EKVX NSCLC 114% | SN12C renal 98% | UO-31 renal 88.8% | TK-10 renal 101% | ACHN renal 111% | A498 renal 100% | CCRF-CEM leukemia 96% | MOLT-4 leukemia 98.4% | SR leukemia 98.6%

CCOC(=O)/C=C1\SC(=Nc2ccc(C#N)cc2)N(CCN2C(=O)/C(=C/C(=O)OCC)SC2=Nc2ccc(C#N)cc2)C1=O
active: CCRF-CEM leukemia 1.57% | MOLT-4 leukemia 9.39% | SR leukemia 1.69%
inactive: SK-MEL-2 melanoma 80.8% | EKVX NSCLC 35.2% | SN12C renal 24.2% | UO-31 renal 56.6% | TK-10 renal 87.4% | ACHN renal 78.6% | A498 renal 63.7%

COc1ccc(-c2cs/c(=N\N=C\c3ccc(O)cc3O)n2/N=C/c2ccc(O)cc2O)cc1
active: SK-MEL-2 melanoma -28.4% | EKVX NSCLC 7.59% | SN12C renal 4.01% | UO-31 renal -65% | TK-10 renal -31.3% | ACHN renal -34.3% | A498 renal -6.11% | CCRF-CEM leukemia 2.63% | MOLT-4 leukemia -35.3% | SR leukemia 6.76%

CC(=O)Nc1ccc2c(c1)Cc1cc(F)ccc1-2
inactive: SK-MEL-2 melanoma 94.8% | EKVX NSCLC 104% | SN12C renal 107% | UO-31 renal 56.8% | TK-10 renal 104% | ACHN renal 104% | A498 renal 73.2% | CCRF-CEM leukemia 99.1% | MOLT-4 leukemia 89.4% | SR leukemia 87.5%

CCC1=C[C@H]2CN(CCc3c([nH]c4ccccc34)[C@@](C(=O)OC)(c3cc4c(cc3OC)N(C)[C@H]3[C@@](O)(C(=O)OC)[C@H](OC(C)=O)[C@]5(CC)[C@@H]6C[C@@H]6CN6CC[C@]43[C@@H]65)C2)C1
inactive: SK-MEL-2 melanoma 13.2% | EKVX NSCLC 35.5% | SN12C renal 30.1% | UO-31 renal 14.7% | TK-10 renal 28.9% | ACHN renal 19.1%
active: A498 renal -15.2% | CCRF-CEM leukemia -5.97% | MOLT-4 leukemia 4.19% | SR leukemia -9.46%

N#Cc1c(-c2ccc(F)cc2)nc(N/N=C/c2cccc(O)c2)nc1N1CCOCC1
inactive: SK-MEL-2 melanoma 85.9% | EKVX NSCLC 86.9% | SN12C renal 96.7% | UO-31 renal 45.3% | TK-10 renal 63.3% | ACHN renal 66.9% | A498 renal 78.7% | CCRF-CEM leukemia 56.4% | MOLT-4 leukemia 40%
active: SR leukemia 2.93%

O=C(Nc1nc(-c2ccccc2)cs1)c1cc(-c2ccc(Br)cc2)nc2ccccc12
inactive: SK-MEL-2 melanoma 67% | EKVX NSCLC 41.2% | SN12C renal 54.9% | UO-31 renal 17.2% | TK-10 renal 63.2% | ACHN renal 55.4% | CCRF-CEM leukemia 20.9% | MOLT-4 leukemia 24% | SR leukemia 19.5%
active: A498 renal -55.9%

COC(=O)[C@]1(C)CCC[C@]2(C)[C@H]3C[C@H]4C(C(C)C)=C[C@]3(CC[C@H]21)[C@@H]1C(=O)N(CCC#N)C(=O)[C@@H]14
inactive: SK-MEL-2 melanoma 88.6% | EKVX NSCLC 79.5% | SN12C renal 90.2% | UO-31 renal 76.1% | TK-10 renal 104% | ACHN renal 96.3% | A498 renal 105% | CCRF-CEM leukemia 61.8% | MOLT-4 leukemia 38.2% | SR leukemia 80.4%

CCCCn1c(=O)c(/C=C/C(=O)/C=C/c2cc3ccccc3n(CCCC)c2=O)cc2ccccc21
active: SN12C renal -28.1% | UO-31 renal -95.1% | ACHN renal 5.75% | CCRF-CEM leukemia -0.077% | MOLT-4 leukemia 1.3% | SR leukemia 1.82%
inactive: SK-MEL-2 melanoma 79.5% | EKVX NSCLC 35.8% | TK-10 renal 23.4% | A498 renal 12.8%

Cc1ccc(C(=O)O)o1
inactive: SK-MEL-2 melanoma 96.1% | EKVX NSCLC 104% | SN12C renal 110% | UO-31 renal 95.4% | TK-10 renal 96.9% | ACHN renal 111% | A498 renal 108% | CCRF-CEM leukemia 115% | MOLT-4 leukemia 101% | SR leukemia 116%

CC(C)(C)c1ccc(O)c(Cc2cc(C(C)(C)C)ccc2O)c1
inactive: SK-MEL-2 melanoma 80% | EKVX NSCLC 78.5% | SN12C renal 87.5% | UO-31 renal 85.7% | TK-10 renal 94.2% | ACHN renal 106% | A498 renal 87.3% | MOLT-4 leukemia 64.6% | SR leukemia 24.5%
active: CCRF-CEM leukemia 0.931%

S=c1ssnc1-c1cc2ccccc2o1
inactive: SK-MEL-2 melanoma 91.2% | EKVX NSCLC 76.6% | SN12C renal 98.8% | UO-31 renal 52.5% | TK-10 renal 98.4% | ACHN renal 80.3% | A498 renal 103% | MOLT-4 leukemia 51.1% | SR leukemia 41.6%
active: CCRF-CEM leukemia 7.9%

CN(CCC#N)C(=O)Nc1ccccc1
inactive: SK-MEL-2 melanoma 98.7% | EKVX NSCLC 105% | SN12C renal 111% | UO-31 renal 87.3% | TK-10 renal 84.1% | ACHN renal 110% | A498 renal 90.4% | CCRF-CEM leukemia 111% | MOLT-4 leukemia 99.7% | SR leukemia 96.5%

Cc1cc(NC(=O)CNc2nc(Oc3ccc(F)cc3)nc(-c3ccc(F)cc3)n2)ccc1Cl
inactive: SK-MEL-2 melanoma 103% | EKVX NSCLC 98.6% | SN12C renal 100% | UO-31 renal 97% | TK-10 renal 96.5% | ACHN renal 112% | A498 renal 89.3% | CCRF-CEM leukemia 95.3% | MOLT-4 leukemia 80.1% | SR leukemia 85.2%

Nc1ccc(C2=NN(C(=O)c3cc(-c4ccc(Cl)cc4)nc4ccccc34)C(c3ccc(Cl)cc3)C2)cc1 (stereo not given)
inactive: SK-MEL-2 melanoma 34.7% | EKVX NSCLC 42.8% | SN12C renal 56.5% | UO-31 renal 47.6% | TK-10 renal 55.3% | ACHN renal 54.4% | A498 renal 31.1% | CCRF-CEM leukemia 17.8% | MOLT-4 leukemia 42.6% | SR leukemia 25.7%

COc1cc(-c2cn(-c3ccc(Cl)c(Cl)c3)c(=O)[nH]2)cc(OC)c1OC
inactive: SK-MEL-2 melanoma 97% | EKVX NSCLC 95.3% | SN12C renal 87.5% | UO-31 renal 93.6% | TK-10 renal 94.7% | ACHN renal 96.5% | A498 renal 110% | CCRF-CEM leukemia 99.6% | MOLT-4 leukemia 85.1% | SR leukemia 31%

O=S(=O)(Nc1nccs1)c1ccc(Nc2nc(-c3ccncc3)cs2)cc1
inactive: SK-MEL-2 melanoma 105% | EKVX NSCLC 107% | SN12C renal 97.4% | UO-31 renal 101% | TK-10 renal 120% | ACHN renal 99.5% | A498 renal 113% | CCRF-CEM leukemia 104% | MOLT-4 leukemia 117% | SR leukemia 111%

COc1cc(N=Nc2cc(S(=O)(=O)O)cc3cc(S(=O)(=O)O)cc(O)c23)c(C)cc1N=Nc1c(S(=O)(=O)O)cc2cc(Nc3ccccc3)ccc2c1O
inactive: SK-MEL-2 melanoma 103% | EKVX NSCLC 107% | SN12C renal 103% | UO-31 renal 81.3% | TK-10 renal 91.1% | ACHN renal 108% | A498 renal 108% | CCRF-CEM leukemia 100% | MOLT-4 leukemia 86.8% | SR leukemia 76.5%

Cc1nnc(/N=C2\NC(=O)/C(=C/c3ccsc3)S2)s1
inactive: SK-MEL-2 melanoma 95.5% | EKVX NSCLC 93.6% | SN12C renal 99.7% | UO-31 renal 81.2% | TK-10 renal 96.7% | ACHN renal 106% | A498 renal 87.7% | CCRF-CEM leukemia 95.1% | MOLT-4 leukemia 95% | SR leukemia 103%

N#Cc1c(-c2ccc(Cl)cc2)cc(-c2cc3ccccc3o2)nc1SCC(=O)c1ccc(Cl)cc1
inactive: SK-MEL-2 melanoma 91% | EKVX NSCLC 116% | SN12C renal 94.2% | UO-31 renal 79.8% | TK-10 renal 139% | ACHN renal 86.9% | A498 renal 111% | CCRF-CEM leukemia 106% | MOLT-4 leukemia 95.1% | SR leukemia 80.2%

COC(=O)/C=C1\SC(=Nc2cccc(OC)c2)N(CCc2c[nH]c3ccccc23)C1=O
inactive: SK-MEL-2 melanoma 60.8% | EKVX NSCLC 76.1% | SN12C renal 64.4% | UO-31 renal 76.3% | TK-10 renal 89.3% | ACHN renal 78.4% | A498 renal 90.1% | CCRF-CEM leukemia 24.7% | SR leukemia 12%
active: MOLT-4 leukemia 2.83%

COc1ccc2nc(-c3ccc(Cl)cc3)cc(C(=O)N3N=C(c4ccc(N)cc4)CC3c3ccccc3)c2c1 (stereo not given)
inactive: SK-MEL-2 melanoma 43.2% | EKVX NSCLC 35.6% | SN12C renal 57.8% | UO-31 renal 45.5% | TK-10 renal 68.1% | ACHN renal 52.8% | A498 renal 56.9% | CCRF-CEM leukemia 31.2% | MOLT-4 leukemia 43.2% | SR leukemia 25.1%
